The text below walks through data of PubChem BioAssay (NCI).

Compounds without any hit were thinned out: in the full panel of roughly 83,000, 20% have a hit.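 Interpretation: 100, growth as untreated; towards 0, rising growth inhibition; 0, no net growth; 0 to -100, cell death. Compounds scoring below 10 were considered active.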 The source made the active and inactive calls.

For one experiment, the system named is OVCAR-5 ovarian. The experiment can be described thus: NCI-60 one-dose screen, 48 h (100 = growth as untreated, 0 = no growth, -100 = all killed). Particulars: 10 µM unless noted.
With `CN(C)c1ccc(N)c2ccccc12`, the growth was 75.4% (inactive).
For `CSc1ccc(N(C)c2nc(C)nc3c2CCC3)cc1`, the growth was 33.2% (inactive).
Same read-out and setting: the result for `C=C(C)[C@@H]1CC[C@]2(C(=O)NNC(=O)c3cccnc3)CC[C@]3(C)[C@H](CC[C@@H]4[C@@]5(C)CCCNC(C)(C)[C@@H]5CC[C@]43C)[C@@H]12` reads 96.9% (inactive).

A further experiment has as its system OVCAR-4 ovarian. The experiment is described as above. The following applies: 10 µM unless noted.
Take `O=C1c2ccccc2C(=Cc2ccccc2)c2ccccc21`: the growth is 6.28% (active).
For the compound `N#CC1=C(N)Oc2c(sc3c(F)cccc23)C1c1ccc(Cl)cc1` (stereo unspecified), the growth was 62.8% (inactive).
Same read-out and setting: the result for `O=C(Nc1ccc(/C=C2\SC(=O)N(Cc3ccc(OC(F)(F)F)cc3)C2=O)cc1)c1ccc(Cl)c([N+](=O)[O-])c1` reads 31.4% (inactive); that for `C[C@@H](C(=O)O)c1ccc2c3cc(Cl)ccc3n(Cc3cc(=O)oc4ccc(Cl)cc34)c2c1`, 98.9% (inactive).
The same measure, in the same setting: then `Cn1c(=O)c2c(nc(Br)n2CC(=O)Nc2ccc(F)cc2)n(C)c1=O`, with 120% (inactive); and `COC(=O)C(N)CSC(c1ccccc1)(c1ccccc1)c1ccccc1` (stereo unspecified), with 79.8% (inactive); and `NS(=O)(=O)c1ccc(CCNC(=O)/C=C/c2ccc(Cl)cc2)cc1`, with 87.1% (inactive).
Still for that read-out and setting: the result for `C[C@H]1[C@H]2C3=CC[C@@H]4[C@@]5(C)C/C(=C/c6ccco6)C(=O)C(C)(C)[C@@H]5CC[C@@]4(C)[C@]3(C)CC[C@@]2(C(=O)N2CCOCC2)CC[C@@H]1C` reads 50.1% (inactive); that for `COC1=C(Br)C(=O)C(OC)=C(Br)C1=O`, 96.8% (inactive).
For the compound `Cn1cc(-c2csc(-c3cn(CCN)c4ccc(F)cc34)n2)c2cccnc21`, the growth is 54.6% (inactive).
On the same count and under the same terms, the result for `O=C1/C(=C\c2ccco2)SC(=S)N1CCc1ccc(O)cc1` reads 90.3% (inactive); that for `COc1cccc(-c2nn(-c3ccccc3)cc2-c2ccnc(NCCNS(=O)(=O)c3ccccc3)c2)c1`, 39.3% (inactive).
Still for that read-out and setting: then `C[C@]12CC[C@@H]3c4ccc(O)cc4CC[C@H]3[C@@H]1C[C@H](O)[C@@H]2O`, with 99.8% (inactive); and `COc1cc2c3c(c4c5ccccc5[nH]c4c2c(OC)c1OC)C(=O)N(O)C3=O`, with 56.6% (inactive).
Same read-out and setting: then `Clc1cc(Cl)cc(Nc2ccc3c(OCCCN4CCOCC4)cccc3n2)c1`, with 65.3% (inactive); and `C/C(=N/NC(N)=S)C(=O)O`, with 85.5% (inactive).
Regarding `CCCCC[C@H]1C/C=C2/C(=O)C(Cl)=C[C@@H]2C/C=C\CCCC(=O)O1`, the growth was 16.3% (inactive).
As for `Cn1c2ccccc2c2c3c(c4c5cccnc5[nH]c4c21)C(=O)N(O)C3=O`, the growth was 71.3% (inactive).
Still for that read-out and setting: then `O=C1CN(c2ccccc2)C(=O)C1C(=O)Nc1ccc(Cl)c(Cl)c1` (stereo unspecified), with 0.243% [100 µM] (active).
The same measure, in the same setting: the result for `CCc1cccc(CC)c1NC(=O)c1sc2nc3c(cc2c1N)CCCC3` reads 78.2% (inactive); that for `Cc1cccc2c1NC(=O)[C@@]21[C@H](C(=O)c2ccccc2)[C@]2(C(=O)Nc3ccccc32)[C@H]2CCCN21`, -20.3% [100 µM] (active).
The same measure, in the same setting: the result for `C[C@H]1OC(=O)/C=C/[C@@H](O)[C@@H](O)CCCCCCCC[C@@H]1O` reads 101% (inactive); that for `COc1cccc(-c2nn(-c3ccccc3)cc2-c2ccnc(NCCNS(=O)(=O)c3cccc(F)c3)c2)c1`, 31.1% (inactive).
As to `CCCC(=O)N1CCCCC1CC` (stereo unspecified), the growth was 102% (inactive).
Still for that read-out and setting: the result for `CC(=O)O[C@@H]1CCN2C(=O)N(C)c3ccccc3[C@@H]2C1` reads 107% (inactive).
On the same count and under the same terms, the result for `O=C(/C=C\c1ccc2c(c1)OCO2)/C=C/c1ccc2c(c1)OCO2` reads 84.9% (inactive); that for `O=C1NC(c2ccc(Cl)c(Cl)c2)=C/C1=C\c1ccccc1`, -36.6% (active).
On to `O=C1C=Cc2ncccc2C1=O`, for which the growth was 111% (inactive).
Regarding `COc1ccc(C2C(C#N)=C(N)Oc3c2sc2c(F)cccc32)cc1` (stereo unspecified), the growth was 65.7% (inactive).
On the same count and under the same terms, then `COC(=O)[C@]12CC[C@@H](C)[C@H](C)[C@@H]1C1=CC[C@@H]3[C@@]4(C)C(c5ncon5)=C[C@@](C)(CO)C4=CC[C@@]3(C)[C@]1(C)CC2`, with 5.83% (active).
Still for that read-out and setting: the result for `Cc1cc2nc3c4cc(Cl)ccc4n(CCN(C)C)c3nc2cc1C` reads 27.1% (inactive).
Same read-out and setting: then `COc1cc2c(cc1-c1c(C)noc1C)ncc1nc(C3CC3)n([C@H](C)COC(F)F)c12`, with 58.7% (inactive).
In the case of `CCCCC[C@H]1CC=C2C(=O)C(Cl)=C[C@@H]2CC=CCCCC(=O)O[C@@H](CCCCC)CC=C2C(=O)C(Cl)=C[C@@H]2CC=CCCCC(=O)O[C@@H](CCCCC)CC=C2C(=O)C(Cl)=C[C@@H]2CC=CCCCC(=O)O1`, the growth was 59.9% [8 µM] (inactive).
